Experimental data: ChEMBL document CHEMBL3433997, “St. Jude Leishmania screening dataset” (2016)
Values joined by “and” are separate entries in the source; they are usually repeats but may differ in a detail not shown here. Equal entries are not always repeated.

Assays:
Format in all cases: functional
[1] = target: Solute carrier family 2, facilitated glucose transporter member 1 (Homo sapiens) (UniProt P11166); test: ST_JUDE_LEISH: Cytotoxicity at 2uM final concentration against transgenic Leishmania Mexicana promastigotes LmGLUT1 that are glucose transport deficient and complemented with the human glucose transporter GLUT1. Activity is measured by DNA content using SYBR green in vitro
[2] = target: Hexose transporter 1 (Plasmodium falciparum) (UniProt O97467); test: ST_JUDE_LEISH: Cytotoxicity at 2uM final concentration against transgenic Leishmania Mexicana promastigotes LmPfHT that are glucose transport deficient and complemented with the Plasmodium falciparum hexose transporter. Activity is measured by DNA content using SYBR green in vitro
[3] = target: Glucose transporter (Leishmania mexicana) (UniProt O61059); test: ST_JUDE_LEISH: Cytotoxicity at 2uM final concentration against transgenic Leishmania Mexicana promastigotes LmGT2 that are glucose transport deficient and complemented with the L. Mexicana glucose transporter 2. Activity is measured by DNA content using SYBR green in vitro

Chain of Solute carrier family 2, facilitated glucose transporter member 1 (Homo sapiens) (P11166 whole entry): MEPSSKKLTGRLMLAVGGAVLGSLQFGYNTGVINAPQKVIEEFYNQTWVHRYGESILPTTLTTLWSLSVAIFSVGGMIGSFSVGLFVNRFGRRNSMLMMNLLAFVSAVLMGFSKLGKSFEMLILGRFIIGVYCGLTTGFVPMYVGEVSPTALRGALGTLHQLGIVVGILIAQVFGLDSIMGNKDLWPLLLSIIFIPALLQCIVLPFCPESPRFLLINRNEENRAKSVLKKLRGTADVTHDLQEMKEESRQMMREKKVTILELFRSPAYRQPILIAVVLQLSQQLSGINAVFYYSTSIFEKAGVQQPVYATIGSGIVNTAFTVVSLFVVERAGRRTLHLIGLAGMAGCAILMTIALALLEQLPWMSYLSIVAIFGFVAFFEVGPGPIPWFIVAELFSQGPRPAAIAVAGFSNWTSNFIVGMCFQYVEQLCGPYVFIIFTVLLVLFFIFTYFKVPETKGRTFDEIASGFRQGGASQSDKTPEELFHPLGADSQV

CN(C)CCC(=O)c1ccccc1
inhibition [1]: 3.21%
inhibition [2]: 4.48%
inhibition [3]: 1.99%

CC(Cc1ccc(OCc2ccc(CCN(C)C)cc2)cc1)NCCc1cccc(Cl)c1 (stereo unspecified)
inhibition [1]: 1.8%
inhibition [2]: 0.77%
inhibition [3]: -2.69%

Cc1c(C)c2c(c(C)c1O)CC[C@@](C)(C(=O)N1CCC(CN3CCC(c4c[nH]c5ccccc45)CC3)CC1)O2
inhibition [1]: -0.93%
inhibition [2]: -1.76%
inhibition [3]: -3.6%

COc1cc(C=CC(=O)N2CCC(CN3CCC(c4c[nH]c5ccccc45)CC3)CC2)ccc1O
inhibition [1]: 8.46%
inhibition [2]: 6.19%
inhibition [3]: 6.97%

O=C(/C=C/c1ccccc1Cl)NC1CCC(CN2CCC(c3c[nH]c4ccccc34)CC2)CC1 (stereo unspecified)
inhibition [1]: 2.44% and 5.03%
inhibition [2]: 0.61% and 3.12%
inhibition [3]: -3.81% and 6.89%

CC(=O)C1(c2ccccc2)CCN(CCC2(c3ccc(Cl)c(Cl)c3)CN(C(=O)CC(C)C)CCO2)CC1 (stereo unspecified)
inhibition [1]: -0.51%
inhibition [2]: 0.43%
inhibition [3]: -2.67%

COC(=O)c1ccc(CC(C)NCC(O)c2ccc(Cl)c(Cl)c2)cc1 (stereo unspecified)
inhibition [1]: 6.46%
inhibition [2]: 3.9%
inhibition [3]: 5.96%

Cc1ccc(CC(C)NCC(O)c2cccc(C(F)(F)F)c2)cc1F (stereo unspecified)
inhibition [1]: 6.67%
inhibition [2]: 6.24%
inhibition [3]: 5.67%

C=C[C@H]1CN2CC[C@H]1C[C@@H]2[C@@H](O)c1ccnc2ccccc12
inhibition [1]: -1.24%
inhibition [2]: 1.12%
inhibition [3]: 0.13%

CC[C@H]1CN2CC[C@@H]1C[C@H]2[C@H](O)c1cc(N2CCC(N3CCCCC3)CC2)nc2ccc(OC)cc12
inhibition [1]: 1.26%
inhibition [2]: 4.69%
inhibition [3]: -0.04%

Cc1cccc2c(C3CCN(CC4CCC(NC(=O)/C=C/c5ccc(Cl)c(Cl)c5)CC4)CC3)c[nH]c12 (stereo unspecified)
inhibition [1]: 10.9%
inhibition [2]: 9.79%
inhibition [3]: 8.09%

N#Cc1ccc(N(CC(=O)NCCc2ccccc2)CC2CC2)c2ccccc12
inhibition [1]: 1.68%
inhibition [2]: 0.73%
inhibition [3]: 0.87%
